In the supplement of paper PMC10849652:
About 7,900 targets were measured; listed, in parts, are those with a hit and a random draw of the rest. About 0.6% of all pairs of compound and target were hits. A number with no mark means an inactive call.

Compound: CN1CC[C@H](c2c(O)cc(O)c3c(=O)cc(-c4ccccc4Cl)oc23)[C@H](O)C1 [alvocidib]
Test: log2 fold change, soluble protein after heating vs DMSO (PISA); higher = thermal stabilisation; K562 cells, 10 uM, 30 min; active = over 0.2 and 3.5 SD of the protein, either way, in both replicates (recomputed)
Summary of the method: (§1)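 K562 cells at 2×10^6 cells/mL were exposed to 10 μM compound for 30 min, then aliquots were heated for 3 min across 48°C-58°C, pooled, and extracted in PBS containing 0.5% NP-40 at 4°C. The supernatant after 21,000xg for 90 min was taken as soluble protein and measured by TMTpro 16plex LC-MS/MS with channel sums equalised. Thermal stability is reported relative to control samples, with values from duplicates. Fold changes are given on a log2 scale.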

Sequence of UniProt P41091 (P41091 whole entry, looked up): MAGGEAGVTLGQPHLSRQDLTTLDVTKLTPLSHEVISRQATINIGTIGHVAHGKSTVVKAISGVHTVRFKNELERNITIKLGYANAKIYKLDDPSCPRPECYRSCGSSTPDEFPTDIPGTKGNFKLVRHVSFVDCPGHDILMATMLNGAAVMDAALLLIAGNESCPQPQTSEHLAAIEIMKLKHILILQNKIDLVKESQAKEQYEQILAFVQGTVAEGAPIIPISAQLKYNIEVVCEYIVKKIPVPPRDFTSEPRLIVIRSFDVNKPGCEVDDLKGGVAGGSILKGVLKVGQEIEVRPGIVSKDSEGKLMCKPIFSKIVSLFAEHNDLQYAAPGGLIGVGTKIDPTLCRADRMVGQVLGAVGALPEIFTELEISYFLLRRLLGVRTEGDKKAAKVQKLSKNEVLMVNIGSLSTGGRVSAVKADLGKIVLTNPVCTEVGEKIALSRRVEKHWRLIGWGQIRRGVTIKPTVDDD
Sequence of UniProt Q03468 (Q03468 whole entry, looked up): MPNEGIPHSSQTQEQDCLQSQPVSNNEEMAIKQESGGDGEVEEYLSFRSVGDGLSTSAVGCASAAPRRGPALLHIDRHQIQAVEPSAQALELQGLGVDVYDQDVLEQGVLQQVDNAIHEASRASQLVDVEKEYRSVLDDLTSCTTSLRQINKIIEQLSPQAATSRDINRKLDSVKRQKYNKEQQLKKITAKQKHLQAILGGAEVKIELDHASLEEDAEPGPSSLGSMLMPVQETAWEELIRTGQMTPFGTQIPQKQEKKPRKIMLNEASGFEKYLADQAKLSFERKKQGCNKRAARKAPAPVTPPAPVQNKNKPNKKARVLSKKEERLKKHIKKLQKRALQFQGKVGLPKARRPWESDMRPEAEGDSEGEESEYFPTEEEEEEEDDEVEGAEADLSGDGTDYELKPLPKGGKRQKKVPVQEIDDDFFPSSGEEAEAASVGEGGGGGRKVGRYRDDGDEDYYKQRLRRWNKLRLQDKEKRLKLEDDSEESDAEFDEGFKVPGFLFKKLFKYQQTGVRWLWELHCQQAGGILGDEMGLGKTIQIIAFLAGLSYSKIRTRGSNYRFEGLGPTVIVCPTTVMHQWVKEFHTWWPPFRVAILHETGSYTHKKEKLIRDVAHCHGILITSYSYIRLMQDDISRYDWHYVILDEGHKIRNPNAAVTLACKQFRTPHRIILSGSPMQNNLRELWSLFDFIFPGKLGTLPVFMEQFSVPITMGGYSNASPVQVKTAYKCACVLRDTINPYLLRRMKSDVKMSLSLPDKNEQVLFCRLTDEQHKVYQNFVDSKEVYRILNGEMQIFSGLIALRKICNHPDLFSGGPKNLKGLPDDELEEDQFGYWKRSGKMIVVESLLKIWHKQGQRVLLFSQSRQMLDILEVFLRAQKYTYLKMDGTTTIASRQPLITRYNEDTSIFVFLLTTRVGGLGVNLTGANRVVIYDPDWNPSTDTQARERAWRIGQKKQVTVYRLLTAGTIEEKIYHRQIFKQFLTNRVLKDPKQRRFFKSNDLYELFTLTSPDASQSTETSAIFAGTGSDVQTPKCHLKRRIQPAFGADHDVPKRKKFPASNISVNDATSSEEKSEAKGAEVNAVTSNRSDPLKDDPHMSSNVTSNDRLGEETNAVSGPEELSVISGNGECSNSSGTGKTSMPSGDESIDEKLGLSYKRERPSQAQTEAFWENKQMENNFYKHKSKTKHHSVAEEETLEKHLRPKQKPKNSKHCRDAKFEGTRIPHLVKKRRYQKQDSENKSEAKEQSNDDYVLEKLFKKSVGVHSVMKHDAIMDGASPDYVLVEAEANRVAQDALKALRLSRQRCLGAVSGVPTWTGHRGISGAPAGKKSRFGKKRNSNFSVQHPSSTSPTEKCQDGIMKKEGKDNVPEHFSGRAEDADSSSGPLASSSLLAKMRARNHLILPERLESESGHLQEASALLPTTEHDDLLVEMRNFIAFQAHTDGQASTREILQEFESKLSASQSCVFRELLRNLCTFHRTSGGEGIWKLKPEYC
Sequence of UniProt Q13409 (Q13409 whole entry, looked up): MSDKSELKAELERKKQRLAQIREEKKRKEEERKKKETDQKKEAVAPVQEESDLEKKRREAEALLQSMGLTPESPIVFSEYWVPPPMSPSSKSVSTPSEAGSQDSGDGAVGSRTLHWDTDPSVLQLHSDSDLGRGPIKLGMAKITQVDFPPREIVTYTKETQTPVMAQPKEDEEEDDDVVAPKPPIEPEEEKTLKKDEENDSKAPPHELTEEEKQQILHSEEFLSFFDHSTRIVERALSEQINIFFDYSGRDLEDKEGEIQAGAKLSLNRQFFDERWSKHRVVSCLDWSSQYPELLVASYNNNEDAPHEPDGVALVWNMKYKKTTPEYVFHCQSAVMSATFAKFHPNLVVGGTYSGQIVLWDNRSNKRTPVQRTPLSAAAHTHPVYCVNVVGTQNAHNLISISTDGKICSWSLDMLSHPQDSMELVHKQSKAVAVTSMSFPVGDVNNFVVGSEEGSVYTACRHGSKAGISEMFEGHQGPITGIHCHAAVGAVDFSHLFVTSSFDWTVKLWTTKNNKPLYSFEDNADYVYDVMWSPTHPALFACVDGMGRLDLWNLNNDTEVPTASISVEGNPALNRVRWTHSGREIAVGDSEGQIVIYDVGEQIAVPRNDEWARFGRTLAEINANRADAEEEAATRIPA
Sequence of UniProt Q9UER7 (Q9UER7 whole entry, looked up): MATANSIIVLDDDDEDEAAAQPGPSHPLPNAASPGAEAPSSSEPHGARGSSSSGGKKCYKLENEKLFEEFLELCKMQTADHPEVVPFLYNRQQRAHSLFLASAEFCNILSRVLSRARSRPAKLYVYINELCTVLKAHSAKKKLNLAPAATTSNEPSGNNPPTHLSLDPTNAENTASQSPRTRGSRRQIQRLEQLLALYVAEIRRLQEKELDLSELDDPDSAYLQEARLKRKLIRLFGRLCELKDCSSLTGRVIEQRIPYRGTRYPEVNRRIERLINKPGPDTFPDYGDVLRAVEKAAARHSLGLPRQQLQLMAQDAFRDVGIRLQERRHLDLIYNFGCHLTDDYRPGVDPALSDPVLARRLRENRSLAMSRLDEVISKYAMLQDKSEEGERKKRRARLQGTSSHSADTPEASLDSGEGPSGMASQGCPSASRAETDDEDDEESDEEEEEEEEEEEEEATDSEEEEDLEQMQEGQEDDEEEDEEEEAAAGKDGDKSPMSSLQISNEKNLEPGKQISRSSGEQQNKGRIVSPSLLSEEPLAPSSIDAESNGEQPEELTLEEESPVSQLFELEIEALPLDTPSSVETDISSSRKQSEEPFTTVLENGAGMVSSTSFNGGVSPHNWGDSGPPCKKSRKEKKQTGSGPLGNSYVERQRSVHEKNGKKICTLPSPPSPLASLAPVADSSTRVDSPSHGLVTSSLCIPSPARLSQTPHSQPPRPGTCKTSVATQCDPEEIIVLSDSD
Sequence of UniProt O60888 (O60888 whole entry, looked up): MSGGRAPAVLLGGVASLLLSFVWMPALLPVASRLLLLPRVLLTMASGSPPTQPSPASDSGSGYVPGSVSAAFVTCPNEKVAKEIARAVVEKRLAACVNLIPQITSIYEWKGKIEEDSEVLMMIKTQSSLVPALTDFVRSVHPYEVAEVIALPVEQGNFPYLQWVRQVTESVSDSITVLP
Sequence of UniProt P39880 (P39880 whole entry, looked up): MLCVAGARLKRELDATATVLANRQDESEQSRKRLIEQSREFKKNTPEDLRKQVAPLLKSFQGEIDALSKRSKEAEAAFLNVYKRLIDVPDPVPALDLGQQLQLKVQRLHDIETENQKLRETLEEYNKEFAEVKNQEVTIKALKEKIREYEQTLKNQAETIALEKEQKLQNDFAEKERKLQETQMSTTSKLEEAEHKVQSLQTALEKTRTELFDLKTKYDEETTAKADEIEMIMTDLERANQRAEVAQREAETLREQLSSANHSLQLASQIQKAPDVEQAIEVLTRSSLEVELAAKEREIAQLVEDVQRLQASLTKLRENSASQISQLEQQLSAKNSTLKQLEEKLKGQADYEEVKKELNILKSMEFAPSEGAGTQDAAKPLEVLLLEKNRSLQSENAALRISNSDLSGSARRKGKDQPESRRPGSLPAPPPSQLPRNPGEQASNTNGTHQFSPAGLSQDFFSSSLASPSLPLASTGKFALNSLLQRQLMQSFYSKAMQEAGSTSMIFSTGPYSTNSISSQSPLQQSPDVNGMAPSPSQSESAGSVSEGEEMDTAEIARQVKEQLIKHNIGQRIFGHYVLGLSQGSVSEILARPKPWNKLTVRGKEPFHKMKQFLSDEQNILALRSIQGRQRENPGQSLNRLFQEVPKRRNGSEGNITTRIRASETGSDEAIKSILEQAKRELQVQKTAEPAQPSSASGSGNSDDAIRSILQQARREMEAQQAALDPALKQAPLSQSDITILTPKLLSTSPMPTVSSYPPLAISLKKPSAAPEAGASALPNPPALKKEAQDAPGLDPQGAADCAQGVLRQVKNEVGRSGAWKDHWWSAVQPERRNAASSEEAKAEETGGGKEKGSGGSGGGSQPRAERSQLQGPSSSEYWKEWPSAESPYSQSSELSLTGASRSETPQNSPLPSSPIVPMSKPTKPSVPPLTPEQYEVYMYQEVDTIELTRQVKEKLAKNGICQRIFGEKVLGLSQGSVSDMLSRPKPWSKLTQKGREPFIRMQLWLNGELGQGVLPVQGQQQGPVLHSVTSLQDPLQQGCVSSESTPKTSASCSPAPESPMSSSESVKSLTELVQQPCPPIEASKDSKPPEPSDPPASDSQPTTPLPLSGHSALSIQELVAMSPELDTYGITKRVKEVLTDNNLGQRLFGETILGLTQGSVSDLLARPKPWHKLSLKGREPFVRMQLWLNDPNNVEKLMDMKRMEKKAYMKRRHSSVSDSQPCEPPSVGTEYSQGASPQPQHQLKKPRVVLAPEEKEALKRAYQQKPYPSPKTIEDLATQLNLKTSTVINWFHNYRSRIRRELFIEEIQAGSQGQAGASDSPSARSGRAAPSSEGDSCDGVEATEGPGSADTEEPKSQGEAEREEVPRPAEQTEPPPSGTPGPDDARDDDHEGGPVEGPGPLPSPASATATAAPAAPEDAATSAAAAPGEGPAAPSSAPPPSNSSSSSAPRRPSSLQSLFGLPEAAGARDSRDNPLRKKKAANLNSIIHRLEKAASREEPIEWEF

Target	log2 fold change
DNAH10 (UniProt Q8IVF4)	0.028
DOCK8 (UniProt Q8NF50)	0.149
ERCC6 (UniProt Q03468)	-0.04
ETNK1 (UniProt Q9HBU6)	-0.028
DYNC1I2 isoform 5 (UniProt Q13409)	-0.033
CUX1 isoform 3 (UniProt P39880)	-0.02
CWF19L2 (UniProt Q2TBE0)	0.081
EIF2S3 (UniProt P41091)	0.057
CUTA isoform 2 (UniProt O60888)	-0.158
EIF2AK1 (UniProt Q9BQI3)	0.072
DNAH5 (UniProt Q8TE73)	0.044
EPHX2 (UniProt P34913)	-0.023
EDEM2 (UniProt Q9BV94)	-0.028
ELOVL5 isoform 2 (UniProt Q9NYP7)	-0.021
DAXX (UniProt Q9UER7)	0
CTSS (UniProt P25774)	-0.039

Compound: CN1CCc2c(c3ccccc3n2Cc2ccc(C(=O)NO)cc2)C1 [Tubastatin A]
Test: as above
Summary of the method: as §1

Target	log2 fold change
CTNNB1 (UniProt P35222)	0.148
DENND10 (UniProt Q8TCE6)	0.007
EXOSC10 (UniProt Q01780)	0.143
EXOC4 (UniProt Q96A65)	0.058
DEGS1 (UniProt O15121)	-0.521 (active)
DDX27 (UniProt Q96GQ7)	0.09
EDC4 (UniProt Q6P2E9)	0.016
CTSV (UniProt O60911)	0.016
CYB561A3 isoform 2 (UniProt Q8NBI2)	0.047
DCP2 (UniProt Q8IU60)	0.013
ERLIN2 (UniProt O94905)	0
DPYSL2 (UniProt Q16555)	-0.003
FAM50A (UniProt Q14320)	0.029
FAM118A (UniProt Q9NWS6)	0.029
DIP2A (UniProt Q14689)	-0.094
DNAJC24 (UniProt Q6P3W2)	-0.094
EZH2 isoform 2 (UniProt Q15910)	0.119
DHRS13 (UniProt Q6UX07)	0.105
FAM193B (UniProt Q96PV7)	-0.007

Target	log2 fold change
ECPAS (UniProt Q5VYK3)	0.038
DMAC1 (UniProt Q96GE9)	0.031
ELF1 (UniProt P32519)	0.075
DNAH10 (UniProt Q8IVF4)	0.191
DOCK8 (UniProt Q8NF50)	0.166
ERCC6 (UniProt Q03468)	-0.093
ETNK1 (UniProt Q9HBU6)	0.092
DYNC1I2 isoform 5 (UniProt Q13409)	0.003
CUX1 isoform 3 (UniProt P39880)	0.021
CWF19L2 (UniProt Q2TBE0)	-0.079
EIF2S3 (UniProt P41091)	-0.006
CUTA isoform 2 (UniProt O60888)	0.049
EIF2AK1 (UniProt Q9BQI3)	0.128
DNAH5 (UniProt Q8TE73)	0.058
EPHX2 (UniProt P34913)	0.003
EDEM2 (UniProt Q9BV94)	0.022
ELOVL5 isoform 2 (UniProt Q9NYP7)	-0.085
DAXX (UniProt Q9UER7)	0.122
CTSS (UniProt P25774)	-0.084

Compound: CNC(=O)C1=CC=CC=C1NC2=NC(=NC=C2Cl)NC3=C(C=C(C=C3)N4CCOCC4)OC
Test: as above
Summary of the method: as §1

Target	log2 fold change
CTNNB1 (UniProt P35222)	-0.065
DENND10 (UniProt Q8TCE6)	-0.039
EXOSC10 (UniProt Q01780)	-0.073
EXOC4 (UniProt Q96A65)	-0.04
DEGS1 (UniProt O15121)	0.046
DDX27 (UniProt Q96GQ7)	-0.035
EDC4 (UniProt Q6P2E9)	-0.163
CTSV (UniProt O60911)	0.048
CYB561A3 isoform 2 (UniProt Q8NBI2)	0.025
ERLIN2 (UniProt O94905)	-0.137
DPYSL2 (UniProt Q16555)	-0.066
ELAC1 (UniProt Q9H777)	-0.056
FAM50A (UniProt Q14320)	0.056
DIP2A (UniProt Q14689)	0.034
DNAJC24 (UniProt Q6P3W2)	-0.033
EZH2 isoform 2 (UniProt Q15910)	0.011
DHRS13 (UniProt Q6UX07)	0.024
ECPAS (UniProt Q5VYK3)	0.012

Target	log2 fold change
DMAC1 (UniProt Q96GE9)	-0.077
ELF1 (UniProt P32519)	0.013
DNAH10 (UniProt Q8IVF4)	-0.157
DOCK8 (UniProt Q8NF50)	-0.163
ERCC6 (UniProt Q03468)	0.126
ETNK1 (UniProt Q9HBU6)	0.053
DYNC1I2 isoform 5 (UniProt Q13409)	0.012
CUX1 isoform 3 (UniProt P39880)	0.012
CWF19L2 (UniProt Q2TBE0)	-0.034
EIF2S3 (UniProt P41091)	-0.02
CUTA isoform 2 (UniProt O60888)	0.003
EIF2AK1 (UniProt Q9BQI3)	0.002
DNAH5 (UniProt Q8TE73)	-0.057
EPHX2 (UniProt P34913)	-0.022
EDEM2 (UniProt Q9BV94)	-0.016
ELOVL5 isoform 2 (UniProt Q9NYP7)	-0.032
DAXX (UniProt Q9UER7)	-0.142
